From PubChem
ELG1 DNA repair – qHTS screen for small molecules that inhibit ELG1-dependent DNA repair in human embryonic kidney (HEK293T) cells expressing luciferase-tagged ELG1 | HEK293T ELG1-luciferase reporter, luminescence, 16 h; DNA damage induced by 5-fluorouridine | Potency, µM (series often up to 46.1 µM), for inactives: top-dose activity change, negative = inhibition, hits mostly inhibitors | 2.3% of 330,000 active; further: potency means the concentration at half of the fitted maximal effect; nearly all actives have a fitted effect of over 55% in size
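Cells (2,000 per well) received 5-fluorouridine plus test compound or DMSO and were incubated 16 hr at 37 °C, 5% CO2. Luciferase activity was read by luminescence 30 min after ONE-Glo addition; signal suppression marked inhibition of damage-induced ELG1 function.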
DT40 TDP1 no CPT – qHTS for Inhibitors of human tyrosyl-DNA phosphodiesterase 1 (TDP1): qHTS in cells in absence of CPT | Potency, µM (highest dose often 46.2 µM), without a hit: at the top dose activity change, negative = growth inhibition, most hits filed as inhibitors | 15% of 420,000 active | DT40 Tdp1-/- hTDP1 cells, no CPT, ATP luminescence, 48 h | AID 686978, 2013; further: potency means the concentration at half of the fitted maximal effect; nearly all actives have a fitted effect of over 55% in size
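Seeded 400 DT40-hTDP1 cells/well (vehicle DMSO, no 20 nM CPT); pinned compounds; ≥48 hr at 37 °C; CellTiter-Glo luminescence as viability measure.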
DT40 TDP1 CPT – qHTS for Inhibitors of human tyrosyl-DNA phosphodiesterase 1 (TDP1): qHTS in cells in presence of CPT. chicken DT40 Tdp1-/-;hTDP1 cells + 20 nM CPT, ATP luminescence, 48 h. 12% of 420,000 active. Potency, µM (top dose mostly 46.2 µM), for the others: at the highest dose activity change, negative = growth inhibition, hits mostly inhibitors; further: potency means the concentration at half of the fitted maximal effect; nearly all actives have a fitted effect of over 55% in size
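Chicken DT40 Tdp1-/- cells complemented with human TDP1, 400 cells/well, exposed to compounds plus 20 nM camptothecin for at least 48 h at 37 C; viability read as ATP content by CellTiter-Glo luminescence.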
TDP1 inh – qHTS Assay for Inhibitors of Tyrosyl-DNA Phosphodiesterase (TDP1); recombinant TDP1, AlphaScreen DNA substrate cleavage; Potency, µM (top dose mostly 130 µM), for inactives: at the top dose activity change, negative = inhibition, most hits filed as inhibitors; 0.28% of 350,000 active; further: potency means the concentration at half of the fitted maximal effect; nearly all actives have a fitted effect of over 40% in size
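Tdp1 1 nM final; 15 min RT w/ cpd; substrate 15 nM, 5 min; beads 10 ug/ml, 10 min; AlphaScreen read. Neg ctrl: no enzyme.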
IL1B secr inh – qHTS for Inhibitors of Inflammasome Signaling: IL-1-beta AlphaLISA Primary Screen. THP-1 LPS/ATP IL-1B secretion, AlphaLISA, 16 h; active compounds read low. activity change, % at 57.5 µM. 4.7% of 360,000 active. AID 743279, 2014; in the data active means activity change below about -50%; inconclusive means mostly about -30% to -49%
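THP-1 cells pretreated 1 hr with compounds (up to 57.5 uM final), then stimulated with LPS (250 ng/mL final) plus ATP (1.25 mM final); secreted IL-1B measured by AlphaLISA after 16 hr, decreased signal indicating inhibition.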
Giardia killer – Small Molecules that selectively kill Giardia lamblia: qHTS | AID 540267, 2011 | Giardia lamblia trophozoite viability | 0.15% of 340,000 active | activity change, % at 7.66 µM, hits read low; in the data active means activity change below about -80%; inconclusive means between about -30% and that limit;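 further: parasites exposed to compound for two days anaerobically before the ATP read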
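Giardia lamblia trophozoites (100 cells/well) were incubated with compounds for 48 h at 37 deg C under anaerobic conditions. Viability was read as ATP content by one-step luminescence after 15-30 min at room temperature.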
* hit, by the source's call; ? = inconclusive; nt = not tested or not shown; [ ] = dose if it differs, or a comment. Compounds with a hit are over-represented: about 19% of the library has one in this group of screens. Unless noted, the call rests on the fitted dose curve; in most records, active means well fitted curve in the direction sought with a large enough effect; inconclusive means small, poorly fitted or top-dose-only effect, or another doubt; inactive means no such curve, though single readings can be large; an effect the other way counts as inactive or inconclusive. On the % scale 0 is the no-effect control and ±100 the full control effect.

SMILES	ELG1 DNA repair	DT40 TDP1 no CPT	DT40 TDP1 CPT	TDP1 inh	IL1B secr inh	Giardia killer
Cc1cccc(N2CCN(C(=O)c3ccc(NC(=O)c4nsc5ccccc45)cc3)CC2C)c1 (stereo not given)	nt	6.5µM*	9.2µM*	0%	nt	nt
C#CC(=O)N(c1cccc(OC)c1)C(C(=O)NC1CCCC1)c1cccs1 (stereo not given)	21µM*	2.3µM*	1µM*	-4%	-102*	3
N#CCCn1cc(CNCc2cccnc2)c(-c2ccccc2)n1	nt	-15%	?	1%	nt	-1
Fc1ccc(C2Nc3cccc4cccc(c34)N2)cc1	10%	?	?	nt	-18	-1
COc1ccc(-c2ccc(-c3nnc(-c4ccncc4)o3)cc2)cc1	?	nt	nt	5%	nt	nt
C=CCNCCOCCOc1ccc(Cl)cc1C(C)(C)C	8%	26µM*	18µM*	1%	-53*	-12
O=S(=O)(c1ccc2c(c1)OCCO2)N1CCN(S(=O)(=O)c2ccccc2F)CC1	nt	nt	nt	2%	nt	nt
Cc1c(C(=O)Nc2cccc(C(F)(F)F)c2)oc2ccc(S(=O)(=O)N(C)C3CCCCC3)cc12	nt	13µM*	12µM*	5%	nt	nt
CC(CC(=O)Nc1ccc2c(c1)c(=O)n(C)n2-c1ccc2ccccc2c1)C(F)(F)F (stereo not given)	nt	2.6µM*	5.2µM*	nt	59	nt
COC(=O)c1c(NC(=O)CCCOc2ccc(C)cc2)sc2c1C(C(=O)OC)CC2 (stereo not given)	nt	13µM*	15µM*	1%[12.3 µM]	nt	16
CCOC(=O)c1cc(/C(C)=N/OC(=O)c2ccc(C(C)(C)C)cc2)on1	-13%	16µM*	?	-1%	16	-4
Cc1cccc(CSc2nc3ccncc3n2CC(=O)Nc2ccc(C)c(C)c2)c1	?	nt	nt	3%	nt	nt
O=C(Oc1ccc2ccc(O)cc2c1)c1ccccc1Cl	?	-14%	-13%	nt	-8	-5
CCOc1ccccc1N1CSC2=C(C#N)C(c3c(OC)ccc4ccccc34)CC(=O)N2C1 (stereo not given)	-2%	21µM*	?	4%	12	-5
COc1ccc(CCNC(=O)C2CCN(C(=O)c3ccc(OC)c(OC)c3)CC2)cc1	-18%	-9%	3%	nt	-21	4
COc1ccc(OC)c(CNc2ncc(-c3ccc(F)cc3)n2C)c1	3%	?	?	nt	-18	-5
Cc1coc2cc3oc(=O)c(CC(=O)NCCc4ccccc4)c(C)c3cc12	nt	?	?	2%	nt	nt
CCOC(=O)C1=C(CCc2ccccc2)NC(=O)NC1c1ccc(Br)cc1 (stereo not given)	-22%	?	?	nt	-20	-1
CCC(=O)[C@@]1(C)[C@H](C)C[C@H]2[C@@H]3CCC4=CC(=O)C=C[C@]4(C)[C@H]3[C@@H](O)C[C@@]21C	?	16µM*	13µM*	nt	?	3
COc1ccc(/C=N/OC(=O)Nc2ccccc2OC)cc1	?	1.6µM*	1.5µM*	-5%	0	-1
CCOC(=O)c1cnc(SC)nc1Oc1cccc(NS(=O)(=O)c2ccc(Cl)cc2)c1	23µM*	?	?	-5%	43	9
COc1ccc(-c2nc3scc(CCNS(=O)(=O)c4ccc5c(c4)OCCO5)n3n2)cc1OC	nt	21µM*	?	5%	nt	nt
Cc1ccc(N=Cc2nc(-c3ccco3)oc2O)cc1	?	?	-9%	2%	nt	-14
